Shown is part of a subset that was picked to be rich in hits.
Tg IFNy HTS: inhibitors of Toxoplasma gondii growth with IFN-gamma; Toxoplasma gondii growth in IFN-gamma-treated host cells; active compounds read low; activity change, negative = inhibition, % (no concentration beside the values); AID 1259416; 3.8% of 69,000 active; in the data active = activity change below about -70%, passing the limit was not always enough;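 note: host cells are HeLa cells infected with Toxoplasma gondii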
Each line names hits and unclear results; the compound was inactive in the other large screens; ! = not confirmed by another sample.

O=c1c2c3ccccc3[nH]c2c2cccc3c2n1CC3	Tg IFNy HTS -89.3
Cc1cccc(S(=O)(=O)N2CC(C(=O)N3CCCC3)C3(CCOCC3)C2)c1 (stereo not given)	none
C[C@]12CC[C@@H]3c4cc(O)c(O)cc4CC[C@H]3[C@@H]1CC[C@@H]2O	none
Cc1nc(OCC(=O)Nc2ccc3c(c2)OCO3)c2ccccc2n1	none
Cc1ccc(-c2n[nH]c(Cc3ccccc3)n2)cc1N1CCNC1=O	none
COc1ccc2c(c1)CCN(Cc1cc3sccc3n1CC1CCCCC1)C2	none
O=C(COc1ccccc1)N1CCC2(CC1)Nc1ccc(Cl)cc1-n1cccc12	Tg IFNy HTS -84.1
C#C[C@]1(OC(C)=O)CCC2C3CCC4=C/C(=N/O)CCC4C3CC[C@@]21CC (stereo not given in full)	Tg IFNy HTS -78
COc1cccc(CNC(=O)Cn2c(=O)ccc3cc(S(=O)(=O)N4CCC(C)CC4)ccc32)c1	Tg IFNy HTS -80.1
Cc1ccc(C(=O)Nc2nccnc2C(=O)N2CCC(N3CCCCC3)CC2)cc1	none
CCN1C(=O)CCc2cc(NS(=O)(=O)c3cc(F)ccc3F)ccc21	none
Cc1ccc(-c2nc(Cn3nnc(C(=O)Nc4cc(C)cc(C)c4)c3C)c(C)o2)cc1	none
O=c1nc(Nc2nc(=O)c3ccccc3s2)[nH]c(=O)[nH]1	none
CCOC(=O)c1cc(C)nc2c1c(=O)n(Cc1nc(-c3ccc(OCC)cc3)oc1C)c(=O)n2C	none
CCOC(=O)CSC1=Nc2ccccc2C2=NC(CCC(=O)NCc3ccc4c(c3)OCO4)C(=O)N12 (stereo not given)	none
CC1CCN(C(=O)c2nc(-c3ccc(Cl)cc3)n3c2CCCCC3)CC1	none
COCc1ccc(C(=O)N(C)CCSc2ccc(C)cc2)s1	none
CCN(CC)CCNC(=O)c1c(C)[nH]c(/C=C2\C(=O)Nc3ccc(F)cc32)c1C	Tg IFNy HTS -75
CN1CCN(C(=O)c2cccc(O)c2)CC1C(=O)O (stereo not given)	none
Cc1nc(CCNC(=O)[C@H]2CCCN2C(=O)c2cccc(Br)c2)cs1	none
O=C(c1ccccc1)c1cc(C(=O)c2ccccc2)c(-c2ccccc2)nc1-c1ccccc1	Tg IFNy HTS -89
C=CCn1c(C2CCCCC2)n[nH]c1=O	none
COc1ccccc1/C=C/CN1CCNC(C(=O)N2CCCC2)C1 (stereo not given)	none
CCOc1ccc(NC(=O)Nc2ccc(-c3nc(-c4cccc(Br)c4)co3)cc2)cc1	none
CC(=O)c1ccc2c(c1)N(CCCN1CCC(CCO)CC1)c1ccccc1S2	none
CNC(=O)c1cc(-c2ccn[nH]2)ccc1Cl	none
COc1ccc(C(=O)N(Cc2cccc(OC)c2)C2(C(=O)NCc3ccccc3)CCN(C(C)=O)CC2)cc1	Tg IFNy HTS -83
COc1ccc(CN2CCCn3c(nc(CN4CCCC4)cc3=O)C2)cc1	none
Cc1cc(C)cc(NC(=O)CC(=O)N(C)C(C)c2ccon2)c1 (stereo not given)	none
CCSc1nc(CC(=O)NCc2ccncc2)cs1	none
Cc1cc(C)cc(S(=O)(=O)Nc2ccc3c(c2)CCC(=O)N3CC(C)C)c1	none
O=C(COc1ccc(-c2cnc3ccccc3n2)cc1)c1cccs1	Tg IFNy HTS -85
Cc1cc(Nc2ccc(C(=O)O)cc2)nc(N)n1	none
Cc1ccc(-c2nc(Cn3nnc(C(=O)NCCCc4ccccc4)c3C)c(C)o2)cc1	none
COc1ccc(CN2C(=O)N(C)C3(CCN(Cc4cccc(Oc5ccccc5)c4)CC3)C2=O)cc1	Tg IFNy HTS -81.1
C[C@@H]1CN([C@@H](C)CO)C(=O)c2c(c3ccccc3n2C)-c2ccccc2CO[C@@H]1CN(C)C(=O)[C@@H](Cc1ccccc1)N(C)C	none
Cc1[nH]cnc1-c1nccn1CCc1c[nH]c2ccccc12	none
C1CCC(N2CCN(C3C4CCCC3CNC4)CC2)CC1 (stereo not given)	none
CCc1cnc(N2C[C@H](OCCN(C)C)[C@@H]3COC[C@@H]32)nc1	none
Cc1ccc(N2CCCC2=O)cc1S(=O)(=O)Nc1ccc2c(c1)CC(=O)N2	none
Cc1ccc(NC(=O)c2nnn(Cc3nc(-c4cccc(Cl)c4)oc3C)c2C)cc1F	none
CC(=O)N1CCC(Cn2ccnc2-c2cc3ccccc3s2)CC1	none
O=C(Cc1c[nH]c2ccccc12)N1CCN(C(=O)c2cc(-c3cccnc3)n[nH]2)CC1	none
COc1ccc(Cc2nnc(NC(=O)CC(C)C)s2)cc1	none
CC(=O)NC(Cc1c[nH]c2ccccc12)C(=O)OCc1cc(C(F)(F)F)cc(C(F)(F)F)c1 (stereo not given)	none
COc1c(C)c2c(c(O)c1C/C=C(/C)CCC(=O)O)C(=O)OC2	Tg IFNy HTS -77
N#Cc1cccc(N2CCCC3(CN(C(=O)NC4CC4)CCO3)C2)c1 (stereo not given)	none
Fc1cnc(N2CCn3cc(CNc4ccccn4)nc3C2)nc1	none
CN1C(=O)CCc2cc(NC(=O)c3ccsc3)ccc21	none
COc1ccc(NC(=O)C(=O)NCCc2csc(-c3ccc(F)cc3)n2)cc1OC	none
COc1cc2c(N3CCN(C(=O)Nc4ccc(OC(C)C)cc4)CC3)ncnc2cc1OCCCN1CCCCC1	none
O=S(=O)(Oc1cccc(C(F)(F)F)c1)c1ccc(-c2cc(C(F)(F)F)on2)s1	none
CCCCOc1ccc(C(=O)NCCc2csc(-c3cccc(F)c3)n2)cc1	Tg IFNy HTS -81
Cc1ccc(-c2nc(Cn3nnc(C(=O)NCc4ccc(Br)cc4)c3C)c(C)o2)cc1	none
Cc1ccc(-c2coc(-c3ccc(NC(=O)Nc4ccccc4)cc3)n2)cc1	none
O=C(NO)c1ccccc1O	none
CN1CC(c2ccccc2)C2(CCN(C(=O)c3ccc[nH]3)CC2)C1=O (stereo not given)	none
COc1cc(N2CCc3ncnc(N(C)C)c3CC2)ncn1	none
CCN1C(=O)N(Cc2cccc(OC)c2)C(=O)C12CCN(Cc1nc3ccccc3nc1C)CC2	none
Nc1ccccc1CN1CCCCCC1	none
CCOc1ccc(CNc2nc(-c3nnc(-c4cccc(C)c4)o3)nc3ccccc23)cc1	none
C=CCOCC12CCCOC1CCN(c1nnc(C)s1)C2 (stereo not given)	none
COC(=O)[C@@H]1C[C@H](NC(=O)Nc2ccc(OC)c(Cl)c2)CN1C	none
Cc1cc(C(=O)N2CCOc3c(O)cc(-c4ccccc4C)cc3C2)no1	none
Cc1nc2ccccc2nc1SCC(=O)Nc1ccccc1OC(C)C	Tg IFNy HTS -88
CCn1c(=O)/c(=C2/Sc3ccc(OC)cc3N2C)s/c1=C1/C(=O)N(C)C(=S)N1C	Tg IFNy HTS -78
COc1ccc(Oc2ccc(C(=O)NCCN3CCNC3=O)cc2)cc1	none
COC1C(O)C(CO)OC1n1cnc2c(NC3CCCCC3)ncnc21 (stereo not given)	none
Cc1cccc(-c2nc(Cn3nnc(C(=O)NCc4ccc(C(F)(F)F)cc4)c3C)c(C)o2)c1	none
O=C(Cc1cccnc1)N1CCCC2(CCN(Cc3ccco3)C2)C1 (stereo not given)	none
CC(c1ccccc1)n1c(SCC(=O)O)nnc1C1CCOCC1 (stereo not given)	none
COc1cccc(-c2ccc3c(c2)[C@H]2[C@H](CCN2C(=O)c2ccccc2F)[C@@H](CO)N3C)c1	none
O=C(Nc1ccccc1Cl)c1nc(Nc2ccccc2)c2ccccc2n1	none
COc1cccc(NC(=O)N2CCN(Cc3nc(-c4cccc(Cl)c4)oc3C)CC2)c1	none
CCOC(=O)Cn1nc2nnc(-c3ccc(F)cc3)c(-c3ccc(F)cc3)n2c1=O	none
Cc1noc(C)c1Cc1c(C(=O)Nc2ccc3c(c2)N(C)C(=O)CO3)noc1C	none
Cc1oc(C2CCN(C(=O)Cc3c(F)cccc3Cl)CC2)nc1C(=O)N1CCCC1	Tg IFNy HTS -73
Cc1ccc(NC(=O)NC(=O)c2c(C)noc2-c2snnc2C)cc1	Tg IFNy HTS -107
COC(=O)c1c(NCCc2cccs2)c2cccc(Cl)c2[nH]c1=O	Tg IFNy HTS -86

Source: PubChem
